In test [1] the target is rat Constitutive Nitric Oxide Synthase (CNOS), Nos1 (gene 24598) (UniProt P29476). Nature of the test: NVS_ENZ_rCNOS: NovaScreen (NVS) Enzymatic Assay for rat Constitutive Nitric Oxide Synthase (CNOS) (AID 2283236). The procedure, abridged:
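Single 25 uM duplicate screen, then concentration series to 50 uM for chemicals meeting threshold. Rat brain membrane-derived CNOS activity detected radiometrically by filtration and scintillation counting, 1 h after compound addition; DMSO as baseline.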

Test [2] concerns the target human Sirtuin 2 (SIRT2), SIRT2 (gene 22933) (UniProt Q8IXJ6). Briefly: NVS_ENZ_hSIRT2: NovaScreen (NVS) Enzymatic Assay for human Sirtuin 2 (SIRT2) (AID 2283217). In short, it runs like this:
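Single-point duplicate screen at 25 uM, then concentration-response (max 50 uM) for chemicals passing threshold. Enzyme activity of recombinant human SIRT2 measured after 1 hr by fluorescence with mobility-shift separation of product; DMSO baseline.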

Test [3] has as its target human SRC Proto-Oncogene, Non-receptor Tyrosine Kinase (SRC), SRC (gene 6714) (UniProt P12931). Briefly: NVS_ENZ_hSRC: NovaScreen (NVS) Enzymatic Assay for human SRC Proto-Oncogene, Non-receptor Tyrosine Kinase (SRC) (AID 2283223). In short, it runs like this: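 Compounds passing 30% inhibition at 25 uM (duplicate) were titrated to a top concentration of 50 uM. Enzyme activity read by fluorescence with mobility-shift substrate/product separation after 1 h; DMSO baseline.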

In test [4] the target is human Vascular Endothelial Growth Factor Receptor 3 (VEGFR3), FLT4 (gene 2324) (UniProt P35916). Briefly: NVS_ENZ_hVEGFR3: NovaScreen (NVS) Enzymatic Assay for human Vascular Endothelial Growth Factor Receptor 3 (VEGFR3) (AID 2283229). The procedure, abridged: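 Chemicals first run in duplicate at 25 uM, with actives re-tested in concentration series to a top of 50 uM. Recombinant VEGFR3 activity measured after 1 h via fluorescence with mobility-shift product separation; inhibition fitted relative to DMSO.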

Test [5] concerns the target human Vascular Endothelial Growth Factor Receptor 2 (VEGFR2), KDR (gene 3791) (UniProt P35968). Briefly: NVS_ENZ_hVEGFR2: NovaScreen (NVS) Enzymatic Assay for human Vascular Endothelial Growth Factor Receptor 2 (VEGFR2) (AID 2283230). The procedure, abridged: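 Cell-free recombinant VEGFR2 kinase, fluorescent substrate with electrophoretic mobility-shift separation; read 1 h after dosing. Screened at 25 uM in duplicate, hits to concentration-response up to 50 uM; loss-of-signal versus DMSO.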

The target in test [6] is sheep Cyclooxygenase-1 (Cox1), PTGS1 (gene 443551) (UniProt P05979). Nature of the test: NVS_ENZ_oCOX1: NovaScreen (NVS) Enzymatic Assay for sheep Cyclooxygenase-1 (Cox1) (AID 2283239).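 Note: actives reduce cyclooxygenase activity so potencies are for inhibitors.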 In short, it runs like this:
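Colorimetric enzyme readout using sheep seminal-vesicle cyclooxygenase-1, measured 0.66 h post-dosing. Single-concentration duplicates at 25 uM first, then concentration series for actives, with DMSO as baseline and plate controls.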

The subject of test [7] is guinea pig Leukotriene B4 Receptor (LTB4), gene 100379538. Nature of the test: NVS_GPCR_gLTB4: NovaScreen (NVS) G Protein-Coupled Receptor Assay for guinea pig Leukotriene B4 Receptor (LTB4) (AID 2283247). The procedure, abridged:
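Membranes from guinea pig spleen incubated 2 h with radioligand and compound; bound counts measured by filtration and scintillation. Screened first at 25 uM in duplicate, then actives titrated to a 50 uM top concentration relative to DMSO.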

Test [8] addresses guinea pig Leukotriene D4 Receptor (LTD4), CYSLTR1 (gene 100135514) (UniProt Q2NNR5). Nature of the test: NVS_GPCR_gLTD4: NovaScreen (NVS) G Protein-Coupled Receptor Assay for guinea pig Leukotriene D4 Receptor (LTD4) (AID 2283248). The procedure, abridged: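 Guinea pig lung membrane preparation; bound radioligand measured by filter scintillation after 1 h, loss of signal versus DMSO marking displacement. Compounds tested at 25 uM in duplicate, hits retested to max 50 uM.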

Test [9] deals with rabbit Imidazoline 2 Central (I2C), CKB (gene 100009085) (UniProt P00567). Briefly: NVS_ENZ_rabI2C: NovaScreen (NVS) Enzymatic Assay for rabbit Imidazoline 2 Central (I2C) (AID 2283228). In short, it runs like this:
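Rabbit brain membranes, cell-free; readout by filter-based scintillation counting 1.5 hours after dosing, loss of signal vs DMSO. Initial duplicate test at 25 uM, then concentration-response with 50 uM top concentration.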

Test [10] can be described thus: NVS_GPCR_bNPY_NonSelective: NovaScreen (NVS) G Protein-Coupled Receptor Assay for bovine Neuropeptide Y (NPY) Receptor, Non-selective Binding (AID 2283245). The procedure, abridged: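 Displacement of radioligand from bovine hippocampal membrane receptors, read by filtration and scintillation counting after 1 hour. Concentration-response to a top of 50 uM followed a 25 uM duplicate primary screen. Loss of signal versus DMSO.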

Test [11] deals with human Serotonin, 5-Hydroxytryptamine Receptor 2A (5HT2A), HTR2A (gene 3356) (UniProt P28223). Nature of the test: NVS_GPCR_h5HT2A: NovaScreen (NVS) G Protein-Coupled Receptor Assay for human Serotonin, 5-Hydroxytryptamine Receptor 2A (5HT2A) (AID 2283249). In short, it runs like this: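 Radioligand displacement on human cortex tissue extract, counted by filtration and scintillation 1.5 h post-dosing. Initial single-concentration screen at 25 uM in duplicate, concentration series in follow-up; DMSO as baseline.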
Chain of human Serotonin, 5-Hydroxytryptamine Receptor 2A (5HT2A), HTR2A (gene 3356) (P28223 whole entry, looked up): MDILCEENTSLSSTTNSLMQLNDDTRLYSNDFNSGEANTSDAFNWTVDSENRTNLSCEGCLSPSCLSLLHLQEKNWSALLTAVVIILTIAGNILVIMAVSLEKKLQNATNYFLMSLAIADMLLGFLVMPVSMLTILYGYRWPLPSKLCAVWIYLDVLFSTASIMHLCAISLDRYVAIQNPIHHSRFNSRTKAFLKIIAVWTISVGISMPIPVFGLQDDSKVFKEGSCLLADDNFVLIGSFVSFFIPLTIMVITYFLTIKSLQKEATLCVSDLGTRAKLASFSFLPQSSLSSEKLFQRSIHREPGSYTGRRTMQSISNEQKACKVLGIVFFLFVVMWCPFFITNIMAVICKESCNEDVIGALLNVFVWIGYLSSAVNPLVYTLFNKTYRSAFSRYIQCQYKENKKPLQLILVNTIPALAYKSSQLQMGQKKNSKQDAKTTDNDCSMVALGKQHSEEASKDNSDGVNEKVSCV

Test [12] deals with guinea pig Muscarinic, Peripheral (Mperiperal) Receptor, Non-selective Binding, gene 100379235. Nature of the test: NVS_GPCR_gMPeripheral_NonSelective: NovaScreen (NVS) G Protein-Coupled Receptor Assay for guinea pig Muscarinic, Peripheral (Mperiperal) Receptor, Non-selective Binding (AID 2283250). The procedure, abridged: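 Screened in duplicate at 25 uM, hits retested in concentration series to 50 uM max, using bladder membrane radioligand displacement from guinea pig. Filtration and scintillation counting 1 h post-dose, fitted relative to DMSO.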

Test [13] deals with human Sirtuin 1 (SIRT1), SIRT1 (gene 23411) (UniProt Q96EB6). Briefly: NVS_ENZ_hSIRT1: NovaScreen (NVS) Enzymatic Assay for human Sirtuin 1 (SIRT1) (AID 2283219). The procedure, abridged: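 Cell-free recombinant SIRT1 with a fluorescent substrate; substrate and product separated by electrophoretic mobility shift and read by fluorescence intensity, 1 h after dosing. Primary screen at 25 uM in duplicate; hits re-run in concentration-response up to 50 uM, relative to DMSO.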
Chain of human Sirtuin 1 (SIRT1), SIRT1 (gene 23411) (Q96EB6 whole entry, looked up): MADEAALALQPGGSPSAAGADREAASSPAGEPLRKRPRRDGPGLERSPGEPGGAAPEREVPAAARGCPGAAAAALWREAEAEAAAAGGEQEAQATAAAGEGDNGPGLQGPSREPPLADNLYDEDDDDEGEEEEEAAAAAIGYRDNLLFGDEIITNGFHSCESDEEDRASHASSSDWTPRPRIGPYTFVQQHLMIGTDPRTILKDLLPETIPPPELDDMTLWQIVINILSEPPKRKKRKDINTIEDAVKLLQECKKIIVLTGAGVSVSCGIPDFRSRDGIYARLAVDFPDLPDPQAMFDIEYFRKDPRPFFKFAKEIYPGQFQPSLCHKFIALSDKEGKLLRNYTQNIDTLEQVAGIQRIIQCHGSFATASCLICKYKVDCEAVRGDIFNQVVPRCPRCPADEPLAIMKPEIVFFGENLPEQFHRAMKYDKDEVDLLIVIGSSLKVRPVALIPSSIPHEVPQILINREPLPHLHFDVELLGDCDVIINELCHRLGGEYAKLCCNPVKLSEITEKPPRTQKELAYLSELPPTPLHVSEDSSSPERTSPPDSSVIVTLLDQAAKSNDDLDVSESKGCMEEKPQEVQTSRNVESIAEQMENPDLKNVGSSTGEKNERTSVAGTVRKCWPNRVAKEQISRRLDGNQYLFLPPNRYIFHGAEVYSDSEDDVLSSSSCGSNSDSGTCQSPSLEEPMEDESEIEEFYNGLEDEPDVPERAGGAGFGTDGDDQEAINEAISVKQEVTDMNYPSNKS

Test [14] has as its target Adenosine receptor A1 (Bos taurus) (UniProt P28190). Briefly: NVS_GPCR_bAdoR_NonSelective: NovaScreen (NVS) G Protein-Coupled Receptor Assay for bovine Adenosine Receptor (AdoR), Non-selective Binding (AID 2283244). In short, it runs like this: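 Cell-free binding with membranes from bovine striatum: radioligand displaced by test chemical, read after 1 h by filtration and scintillation. Single-point 25 uM duplicate primary, 50 uM top concentration in follow-up curves, DMSO baseline.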

The test system of test [15] is bovine Histamine 1 Receptor (H1), gene 281231. Briefly: NVS_GPCR_bH1: NovaScreen (NVS) G Protein-Coupled Receptor Assay for bovine Histamine 1 Receptor (H1) (AID 2283246). The procedure, abridged:
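Hits from a 25 uM duplicate primary screen were retested in concentration series (top 50 uM); binding measured as scintillation-counted displacement of radioligand from bovine cerebellar membranes after 1 h, normalised to DMSO.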

Test [16] has as its target human Sirtuin 3 (SIRT3), SIRT3 (gene 23410) (UniProt Q9NTG7). Briefly: NVS_ENZ_hSIRT3: NovaScreen (NVS) Enzymatic Assay for human Sirtuin 3 (SIRT3) (AID 2283222). The procedure, abridged:
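Cell-free enzyme assay with recombinant protein and fluorescent substrate, product separated by electrophoretic mobility shift; read 1 hour after dosing. Screened in duplicate at 25 uM, then singleton concentration-response up to 50 uM; loss of signal versus DMSO.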

Test [17] addresses bovine Dopamine Receptor (DR), Non-selective Binding, DRD1 (gene 281125) (UniProt Q95136). Nature of the test: NVS_GPCR_bDR_NonSelective: NovaScreen (NVS) G Protein-Coupled Receptor Assay for bovine Dopamine Receptor (DR), Non-selective Binding (AID 2283241). The procedure, abridged:
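Filter-based radioligand binding with bovine striatal membrane, incubated 1 h; DMSO as negative baseline. Initial duplicate single-point test at 25 uM preceded concentration series for actives.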

Test [18] has as its target human Vascular Endothelial Growth Factor Receptor 1 (VEGFR1), FLT1 (gene 2321) (UniProt P17948). Briefly: NVS_ENZ_hVEGFR1: NovaScreen (NVS) Enzymatic Assay for human Vascular Endothelial Growth Factor Receptor 1 (VEGFR1) (AID 2283226). In short, it runs like this:
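Kinase activity of recombinant human VEGFR1 was read by fluorescence after electrophoretic separation of product from substrate, 1 h post-dosing; initial duplicate single-point testing at 25 uM, followed by concentration-series follow-up, with DMSO as baseline.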

For test [19], the target named is sheep Cyclooxygenase-2 (Cox2), PTGS2 (gene 443460) (UniProt P79208). Briefly: NVS_ENZ_oCOX2: NovaScreen (NVS) Enzymatic Assay for sheep Cyclooxygenase-2 (Cox2) (AID 2283231). The procedure, abridged: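 Enzyme extracted from ovine placenta tested cell-free; activity read colorimetrically by absorbance 0.66 hour after dosing. Primary screen in duplicate at 25 uM; hits rerun as concentration series to 50 uM, loss of signal versus DMSO baseline.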
Chain of sheep Cyclooxygenase-2 (Cox2), PTGS2 (gene 443460) (P79208 whole entry, looked up): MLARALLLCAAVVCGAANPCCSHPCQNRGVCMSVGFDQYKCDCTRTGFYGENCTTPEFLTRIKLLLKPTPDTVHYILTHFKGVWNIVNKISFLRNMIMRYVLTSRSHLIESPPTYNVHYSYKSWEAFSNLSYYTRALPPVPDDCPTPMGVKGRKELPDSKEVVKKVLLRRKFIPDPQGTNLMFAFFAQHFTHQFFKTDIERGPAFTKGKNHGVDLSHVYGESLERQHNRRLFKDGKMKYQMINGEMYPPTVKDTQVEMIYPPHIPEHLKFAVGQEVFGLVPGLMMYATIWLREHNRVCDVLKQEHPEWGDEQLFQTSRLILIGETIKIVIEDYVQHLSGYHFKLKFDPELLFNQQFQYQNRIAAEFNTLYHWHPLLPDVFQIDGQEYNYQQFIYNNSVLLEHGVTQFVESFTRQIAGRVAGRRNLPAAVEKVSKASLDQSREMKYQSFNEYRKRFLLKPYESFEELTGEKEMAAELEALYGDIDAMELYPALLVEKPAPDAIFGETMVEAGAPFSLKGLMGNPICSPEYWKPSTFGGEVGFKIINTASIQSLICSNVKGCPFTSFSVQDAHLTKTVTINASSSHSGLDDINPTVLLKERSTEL

Records with an inconclusive call do not appear. The source made the active and inactive calls. Rule for the calls: active = hit-call score of the fitted dose curve at least 0.9, where 1 is the maximum; inconclusive = response in the unintended direction; inactive = score below 0.9.

Chain of human Vascular Endothelial Growth Factor Receptor 2 (VEGFR2), KDR (gene 3791) (P35968 whole entry, looked up): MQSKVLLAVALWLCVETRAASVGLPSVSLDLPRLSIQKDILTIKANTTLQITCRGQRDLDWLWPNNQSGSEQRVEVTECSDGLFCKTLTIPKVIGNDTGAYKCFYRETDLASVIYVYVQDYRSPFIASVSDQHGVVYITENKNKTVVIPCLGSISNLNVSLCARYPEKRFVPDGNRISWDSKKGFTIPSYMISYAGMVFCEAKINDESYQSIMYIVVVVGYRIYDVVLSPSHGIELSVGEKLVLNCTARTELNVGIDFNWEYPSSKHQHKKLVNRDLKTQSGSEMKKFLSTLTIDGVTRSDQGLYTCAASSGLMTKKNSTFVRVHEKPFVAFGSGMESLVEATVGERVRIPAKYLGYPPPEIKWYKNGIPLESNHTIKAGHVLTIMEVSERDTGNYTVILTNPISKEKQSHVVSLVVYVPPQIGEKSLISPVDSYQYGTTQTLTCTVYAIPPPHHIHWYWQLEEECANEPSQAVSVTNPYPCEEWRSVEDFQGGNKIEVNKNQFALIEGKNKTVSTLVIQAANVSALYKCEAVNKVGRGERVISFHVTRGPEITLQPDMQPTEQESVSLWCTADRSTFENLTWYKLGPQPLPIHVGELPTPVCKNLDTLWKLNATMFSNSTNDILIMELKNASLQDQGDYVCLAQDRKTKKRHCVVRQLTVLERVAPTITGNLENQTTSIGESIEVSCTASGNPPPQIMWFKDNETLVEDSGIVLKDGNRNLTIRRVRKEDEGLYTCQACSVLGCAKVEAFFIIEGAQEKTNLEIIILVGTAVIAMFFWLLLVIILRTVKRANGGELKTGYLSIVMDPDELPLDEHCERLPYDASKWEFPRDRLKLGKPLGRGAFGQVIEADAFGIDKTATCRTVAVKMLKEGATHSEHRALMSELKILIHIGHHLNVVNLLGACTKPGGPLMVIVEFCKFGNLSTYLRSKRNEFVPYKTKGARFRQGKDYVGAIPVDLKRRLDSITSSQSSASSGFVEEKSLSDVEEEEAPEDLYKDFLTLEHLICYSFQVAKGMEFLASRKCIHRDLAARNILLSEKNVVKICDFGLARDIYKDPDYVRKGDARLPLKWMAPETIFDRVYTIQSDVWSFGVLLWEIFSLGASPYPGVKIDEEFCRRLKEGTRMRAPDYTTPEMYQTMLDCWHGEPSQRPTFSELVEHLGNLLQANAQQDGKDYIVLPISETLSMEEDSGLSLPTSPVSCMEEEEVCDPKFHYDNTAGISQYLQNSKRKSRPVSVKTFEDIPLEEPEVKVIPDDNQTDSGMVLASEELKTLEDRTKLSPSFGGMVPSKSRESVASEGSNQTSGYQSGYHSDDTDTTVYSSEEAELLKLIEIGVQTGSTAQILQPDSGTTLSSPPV
Chain of sheep Cyclooxygenase-1 (Cox1), PTGS1 (gene 443551) (P05979 whole entry, looked up): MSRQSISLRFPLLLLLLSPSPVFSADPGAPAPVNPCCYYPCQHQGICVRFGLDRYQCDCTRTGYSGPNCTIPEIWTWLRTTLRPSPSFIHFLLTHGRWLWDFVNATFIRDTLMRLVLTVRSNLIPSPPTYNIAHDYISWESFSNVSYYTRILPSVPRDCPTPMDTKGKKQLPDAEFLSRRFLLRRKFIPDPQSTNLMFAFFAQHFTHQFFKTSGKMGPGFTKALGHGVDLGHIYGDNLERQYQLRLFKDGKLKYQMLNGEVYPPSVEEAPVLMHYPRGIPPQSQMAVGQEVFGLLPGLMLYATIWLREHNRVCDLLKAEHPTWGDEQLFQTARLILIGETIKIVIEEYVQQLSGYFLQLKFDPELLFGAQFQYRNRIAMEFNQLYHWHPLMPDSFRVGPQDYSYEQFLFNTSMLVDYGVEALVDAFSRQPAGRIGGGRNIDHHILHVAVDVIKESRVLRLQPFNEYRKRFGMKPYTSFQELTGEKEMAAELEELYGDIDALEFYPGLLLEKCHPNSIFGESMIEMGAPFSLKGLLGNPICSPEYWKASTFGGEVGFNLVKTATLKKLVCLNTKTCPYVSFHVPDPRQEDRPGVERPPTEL
Chain of guinea pig Leukotriene D4 Receptor (LTD4), CYSLTR1 (gene 100135514) (Q2NNR5 whole entry, looked up): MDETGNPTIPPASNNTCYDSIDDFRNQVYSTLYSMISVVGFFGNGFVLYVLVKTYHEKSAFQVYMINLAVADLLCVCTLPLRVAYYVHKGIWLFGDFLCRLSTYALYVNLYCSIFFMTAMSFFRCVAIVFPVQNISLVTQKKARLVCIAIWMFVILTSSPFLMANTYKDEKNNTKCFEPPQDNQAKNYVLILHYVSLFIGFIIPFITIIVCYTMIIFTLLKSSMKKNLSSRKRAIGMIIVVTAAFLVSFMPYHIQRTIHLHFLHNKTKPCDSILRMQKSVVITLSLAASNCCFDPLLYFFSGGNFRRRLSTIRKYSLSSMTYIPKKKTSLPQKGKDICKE
Chain of Adenosine receptor A1 (Bos taurus) (P28190 whole entry, looked up): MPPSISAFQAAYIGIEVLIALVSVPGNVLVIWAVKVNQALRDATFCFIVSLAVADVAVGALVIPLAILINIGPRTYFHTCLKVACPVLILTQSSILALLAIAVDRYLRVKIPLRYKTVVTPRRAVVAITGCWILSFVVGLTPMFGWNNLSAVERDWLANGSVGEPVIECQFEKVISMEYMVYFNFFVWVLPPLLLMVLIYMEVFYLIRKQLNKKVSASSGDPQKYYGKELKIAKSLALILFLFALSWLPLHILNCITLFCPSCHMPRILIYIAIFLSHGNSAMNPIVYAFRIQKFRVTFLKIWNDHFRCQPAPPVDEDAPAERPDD
Chain of human Sirtuin 2 (SIRT2), SIRT2 (gene 22933) (Q8IXJ6 whole entry, looked up): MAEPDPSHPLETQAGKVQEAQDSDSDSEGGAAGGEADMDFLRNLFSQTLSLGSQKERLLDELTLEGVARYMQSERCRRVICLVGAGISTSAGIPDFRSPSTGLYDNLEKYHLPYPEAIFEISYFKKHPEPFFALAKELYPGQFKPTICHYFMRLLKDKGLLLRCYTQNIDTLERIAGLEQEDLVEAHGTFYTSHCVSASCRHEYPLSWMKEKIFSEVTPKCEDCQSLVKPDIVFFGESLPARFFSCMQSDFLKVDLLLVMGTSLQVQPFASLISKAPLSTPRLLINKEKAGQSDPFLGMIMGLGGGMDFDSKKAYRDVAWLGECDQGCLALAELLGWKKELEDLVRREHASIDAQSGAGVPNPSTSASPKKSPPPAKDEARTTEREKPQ

As a reminder, the AC50 is the concentration giving half of the maximal activity seen. With `c1ccc2c(c1)ccc1ccccc12`, the AC50 in test [1] was 1.16 µM (active).

With `CCCCCCCCCCCCc1ccccc1S(=O)(=O)O`, the AC50 in [2] was 24.4 µM (active); in test [4], 9.14 µM (active); in test [5], 39.2 µM (active); in [6], 9.01 µM (active); in [7], 7.5 µM (active); in [8], 25 µM (active). Further, in [3], the outcome was inactive.

For `CCCOc1sc(C(=O)N2CCC(c3cc(CN)ccc3F)CC2)c(C)c1Br`, the AC50 in test [9] is 4.64 µM (active); in [10], 36.3 µM (active); in test [11] it was 14.3 µM (active); in test [12], 23.2 µM (active). Also, the outcome in test [5] and in [1] was inactive.

As for `CCc1ccc(CCOc2ccc(CC3SC(=O)NC3=O)cc2)nc1` (stereo not given), the AC50 in test [1] is 4.25 µM (active).

For `Cc1cc(CCN2CCN(c3nsc4ccccc34)CC2)cc2c1NC(=O)CC2(C)C`, the compound was classed as inactive in [13], in test [14], in test [7] and in test [8].

On to `CC[C@H](C)[C@@H](C(=O)O)n1sc2ccccc2c1=O`, for which the compound was classed as inactive in [13], in test [7] and in test [8].

As for `O=c1c(-c2ccc(O)cc2)coc2cc(O)ccc12`, the compound was classed as inactive in test [11].

In the case of `C#C[C@]1(O)CC[C@H]2[C@@H]3CCC4=CC(=O)CC[C@@H]4[C@H]3CC[C@@]21C`, the outcome in test [15] was inactive.

As to `Nc1cccc2c(N)cccc12`, the result in test [13], in test [16], in test [4] and in test [14] was inactive.

Take `Oc1cc2ccccc2c2ccccc12`: the results for the AC50 in test [5] and in test [6] were 7.7 µM (active) and 27.7 µM (active), respectively.

Consider `c1ccc2cc3c(ccc4ccccc43)cc2c1`, for which the concentration at half-maximal activity (AC50) in [17] was 32.8 µM (active). For the same compound, the call in test [15] was inactive.

With `CCCCC(CC)COC(=O)CCCCC(=O)OCC(CC)CCCC` (stereo not given), the outcome in test [13] was inactive.

`CC(C)(C)c1cc(C(C)(C)C)c(O)c(C(C)(C)C)c1`: the compound was called inactive in test [11].

Take `CCCCOCCO`: the outcome in test [2] and in test [18] was inactive.

For `OC1CCCCC1`, the compound was called inactive in [19].

On to `CCCOC(=O)c1ccc(O)cc1`, for which the outcome in test [18] and in test [7] was inactive. Moreover, the half-maximal activity concentration (AC50) in test [19] was 25 µM (active).

Consider `CC(=O)NC1(c2cccc(F)c2)CCN(CC[C@@]2(c3ccc(Cl)c(Cl)c3)CN(c3ccccc3)C(=O)CO2)CC1`, for which the AC50 in test [17] was 11.3 µM (active); in test [11] it was 1.9 µM (active); in [12], 20.8 µM (active).

Take `NC(=O)N(O)[C@@H]1C=C[C@H](Oc2cccc(Oc3ccc(F)cc3)c2)C1`: the outcome in [19] and in test [6] was inactive.

These data come from PubChem BioAssay (EPA / NIEHS).
